Among the data in the supplement of paper PMC10849652 are log2 fold change values, retold here.

The full data set covers some 7,900 targets. This sample favours those with a hit. About 0.6% of all pairs of compound and target were hits. Unmarked numbers belong to inactive results.

UniProt P11388, sequence (P11388 whole entry, looked up): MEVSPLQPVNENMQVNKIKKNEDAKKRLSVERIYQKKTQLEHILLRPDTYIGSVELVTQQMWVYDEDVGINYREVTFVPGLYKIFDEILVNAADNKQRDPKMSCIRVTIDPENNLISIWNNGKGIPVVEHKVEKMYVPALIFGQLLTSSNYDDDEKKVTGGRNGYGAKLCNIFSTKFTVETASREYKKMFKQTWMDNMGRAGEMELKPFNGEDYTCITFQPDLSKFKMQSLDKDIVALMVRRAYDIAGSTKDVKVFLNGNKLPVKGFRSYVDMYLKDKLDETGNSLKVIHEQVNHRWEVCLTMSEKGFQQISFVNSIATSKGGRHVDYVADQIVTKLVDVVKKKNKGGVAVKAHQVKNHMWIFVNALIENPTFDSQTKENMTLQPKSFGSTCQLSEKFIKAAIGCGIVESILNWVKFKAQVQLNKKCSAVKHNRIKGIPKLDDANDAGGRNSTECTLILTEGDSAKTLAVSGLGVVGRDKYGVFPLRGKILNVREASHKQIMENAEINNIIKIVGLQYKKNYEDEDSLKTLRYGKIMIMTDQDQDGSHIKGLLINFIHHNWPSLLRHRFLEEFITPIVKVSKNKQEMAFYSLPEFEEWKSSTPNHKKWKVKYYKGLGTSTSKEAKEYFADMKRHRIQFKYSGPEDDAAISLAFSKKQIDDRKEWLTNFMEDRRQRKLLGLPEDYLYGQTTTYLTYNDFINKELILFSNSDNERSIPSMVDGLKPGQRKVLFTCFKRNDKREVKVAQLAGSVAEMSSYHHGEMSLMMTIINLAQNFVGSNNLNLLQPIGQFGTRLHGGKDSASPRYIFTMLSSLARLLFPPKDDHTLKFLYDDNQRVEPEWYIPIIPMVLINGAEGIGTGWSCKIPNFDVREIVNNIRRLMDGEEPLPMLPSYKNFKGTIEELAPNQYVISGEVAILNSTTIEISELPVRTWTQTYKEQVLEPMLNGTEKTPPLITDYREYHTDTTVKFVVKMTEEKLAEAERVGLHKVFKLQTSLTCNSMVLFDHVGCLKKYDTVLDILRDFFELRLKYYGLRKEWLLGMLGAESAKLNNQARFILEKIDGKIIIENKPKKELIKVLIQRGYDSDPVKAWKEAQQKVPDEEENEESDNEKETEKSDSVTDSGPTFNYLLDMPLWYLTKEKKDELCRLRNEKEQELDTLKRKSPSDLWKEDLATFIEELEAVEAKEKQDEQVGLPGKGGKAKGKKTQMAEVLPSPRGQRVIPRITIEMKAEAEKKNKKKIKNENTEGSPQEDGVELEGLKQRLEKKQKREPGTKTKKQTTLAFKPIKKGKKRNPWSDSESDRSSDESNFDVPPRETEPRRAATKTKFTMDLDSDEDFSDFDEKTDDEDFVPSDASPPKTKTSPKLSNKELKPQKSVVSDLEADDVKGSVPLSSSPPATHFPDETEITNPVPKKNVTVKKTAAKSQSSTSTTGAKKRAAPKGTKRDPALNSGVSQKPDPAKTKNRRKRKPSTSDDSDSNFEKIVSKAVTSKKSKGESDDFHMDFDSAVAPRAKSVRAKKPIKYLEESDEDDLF
UniProt Q86Y07, sequence (Q86Y07 whole entry, looked up): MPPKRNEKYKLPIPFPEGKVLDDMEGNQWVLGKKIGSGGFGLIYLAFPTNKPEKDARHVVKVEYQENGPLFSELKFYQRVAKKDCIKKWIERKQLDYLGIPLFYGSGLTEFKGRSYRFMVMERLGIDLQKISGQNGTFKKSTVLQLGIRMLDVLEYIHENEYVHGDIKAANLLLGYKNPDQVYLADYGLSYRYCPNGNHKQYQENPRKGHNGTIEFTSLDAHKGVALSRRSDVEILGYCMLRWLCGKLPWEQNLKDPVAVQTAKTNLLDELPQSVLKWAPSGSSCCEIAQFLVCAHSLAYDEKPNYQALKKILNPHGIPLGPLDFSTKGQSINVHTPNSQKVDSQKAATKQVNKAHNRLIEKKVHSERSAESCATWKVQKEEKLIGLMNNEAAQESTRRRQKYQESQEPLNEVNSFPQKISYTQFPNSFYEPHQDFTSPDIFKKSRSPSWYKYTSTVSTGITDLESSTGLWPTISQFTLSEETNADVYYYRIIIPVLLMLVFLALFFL
UniProt Q9Y5K5, sequence (Q9Y5K5 whole entry, looked up): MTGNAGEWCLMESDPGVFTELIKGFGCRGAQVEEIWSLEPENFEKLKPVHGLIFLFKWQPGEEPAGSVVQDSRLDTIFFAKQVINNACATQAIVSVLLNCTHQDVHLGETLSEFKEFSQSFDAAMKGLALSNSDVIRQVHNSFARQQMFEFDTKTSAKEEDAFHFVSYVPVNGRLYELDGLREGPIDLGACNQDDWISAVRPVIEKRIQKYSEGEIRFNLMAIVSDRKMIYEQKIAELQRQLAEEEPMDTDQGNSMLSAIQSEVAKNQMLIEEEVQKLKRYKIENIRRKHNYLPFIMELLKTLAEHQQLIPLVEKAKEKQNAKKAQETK
UniProt Q96AX1, sequence (Q96AX1 whole entry, looked up): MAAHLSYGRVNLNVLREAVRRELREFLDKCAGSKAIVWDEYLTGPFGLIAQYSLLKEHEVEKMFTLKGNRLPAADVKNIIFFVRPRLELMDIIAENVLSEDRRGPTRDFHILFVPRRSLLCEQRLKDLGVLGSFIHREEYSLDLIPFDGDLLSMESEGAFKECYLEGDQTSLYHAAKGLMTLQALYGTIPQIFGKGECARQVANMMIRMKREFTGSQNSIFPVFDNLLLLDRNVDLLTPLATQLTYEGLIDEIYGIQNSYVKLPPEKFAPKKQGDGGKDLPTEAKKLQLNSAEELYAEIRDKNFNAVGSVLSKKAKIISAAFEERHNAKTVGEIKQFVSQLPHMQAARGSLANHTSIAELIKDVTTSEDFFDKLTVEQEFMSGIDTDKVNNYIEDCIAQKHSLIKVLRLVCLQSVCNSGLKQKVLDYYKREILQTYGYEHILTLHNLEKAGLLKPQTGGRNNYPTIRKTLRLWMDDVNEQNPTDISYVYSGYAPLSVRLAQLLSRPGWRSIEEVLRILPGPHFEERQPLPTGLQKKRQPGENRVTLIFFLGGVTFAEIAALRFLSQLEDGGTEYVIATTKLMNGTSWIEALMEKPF
UniProt Q9NVA4, sequence (Q9NVA4 whole entry, looked up): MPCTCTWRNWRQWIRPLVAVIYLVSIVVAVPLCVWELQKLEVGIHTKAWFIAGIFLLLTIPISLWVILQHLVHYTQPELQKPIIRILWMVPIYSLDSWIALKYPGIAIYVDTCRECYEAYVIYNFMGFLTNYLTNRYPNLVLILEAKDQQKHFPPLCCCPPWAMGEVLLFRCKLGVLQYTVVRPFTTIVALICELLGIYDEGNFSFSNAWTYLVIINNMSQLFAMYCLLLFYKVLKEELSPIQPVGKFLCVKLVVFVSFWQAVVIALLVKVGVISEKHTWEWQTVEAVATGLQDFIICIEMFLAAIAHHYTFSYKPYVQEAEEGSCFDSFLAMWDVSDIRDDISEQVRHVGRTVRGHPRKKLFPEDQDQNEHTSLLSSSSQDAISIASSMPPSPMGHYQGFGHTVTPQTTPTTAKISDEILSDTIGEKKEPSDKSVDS
UniProt Q16881, sequence (Q16881 whole entry, looked up): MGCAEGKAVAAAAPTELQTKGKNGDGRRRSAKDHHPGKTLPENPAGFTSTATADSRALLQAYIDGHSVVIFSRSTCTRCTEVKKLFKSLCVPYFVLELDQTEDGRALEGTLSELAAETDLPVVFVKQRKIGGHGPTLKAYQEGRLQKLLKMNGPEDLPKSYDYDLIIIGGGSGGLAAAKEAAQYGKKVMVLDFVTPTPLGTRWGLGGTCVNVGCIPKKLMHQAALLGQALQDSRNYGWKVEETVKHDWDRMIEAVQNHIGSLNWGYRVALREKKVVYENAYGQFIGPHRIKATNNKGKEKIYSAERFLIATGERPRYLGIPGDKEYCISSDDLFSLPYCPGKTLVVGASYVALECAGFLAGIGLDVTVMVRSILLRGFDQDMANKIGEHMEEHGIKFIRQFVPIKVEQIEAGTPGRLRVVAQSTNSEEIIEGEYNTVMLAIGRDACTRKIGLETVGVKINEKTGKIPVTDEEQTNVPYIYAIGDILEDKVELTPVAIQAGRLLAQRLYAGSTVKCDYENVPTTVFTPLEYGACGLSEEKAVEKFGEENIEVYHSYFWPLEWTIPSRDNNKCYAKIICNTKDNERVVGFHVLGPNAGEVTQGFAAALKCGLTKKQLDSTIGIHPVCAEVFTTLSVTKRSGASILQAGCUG
UniProt Q9BXJ8, sequence (Q9BXJ8 whole entry, looked up): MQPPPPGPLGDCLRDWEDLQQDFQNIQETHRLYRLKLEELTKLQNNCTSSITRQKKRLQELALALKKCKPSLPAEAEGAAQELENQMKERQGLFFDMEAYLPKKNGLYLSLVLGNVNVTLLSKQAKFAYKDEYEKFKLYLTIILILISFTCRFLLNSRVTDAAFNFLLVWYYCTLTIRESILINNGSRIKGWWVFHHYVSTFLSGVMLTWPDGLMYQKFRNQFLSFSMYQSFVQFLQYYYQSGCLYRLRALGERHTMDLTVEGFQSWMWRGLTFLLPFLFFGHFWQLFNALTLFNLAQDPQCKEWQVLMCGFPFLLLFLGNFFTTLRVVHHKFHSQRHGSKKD
UniProt Q9H3M7, sequence (Q9H3M7 whole entry, looked up): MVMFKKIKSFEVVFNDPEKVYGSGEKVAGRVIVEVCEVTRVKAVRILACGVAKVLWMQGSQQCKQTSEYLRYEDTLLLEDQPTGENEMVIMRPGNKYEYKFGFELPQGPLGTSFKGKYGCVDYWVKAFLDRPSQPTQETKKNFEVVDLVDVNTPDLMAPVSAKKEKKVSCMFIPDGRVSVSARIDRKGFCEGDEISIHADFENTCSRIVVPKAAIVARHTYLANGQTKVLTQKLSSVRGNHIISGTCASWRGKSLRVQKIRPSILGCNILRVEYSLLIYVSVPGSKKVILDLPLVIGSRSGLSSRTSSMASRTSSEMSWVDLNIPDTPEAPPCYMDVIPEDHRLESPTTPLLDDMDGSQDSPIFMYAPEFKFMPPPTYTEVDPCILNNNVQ
UniProt Q9Y3C0, sequence (Q9Y3C0 whole entry, looked up): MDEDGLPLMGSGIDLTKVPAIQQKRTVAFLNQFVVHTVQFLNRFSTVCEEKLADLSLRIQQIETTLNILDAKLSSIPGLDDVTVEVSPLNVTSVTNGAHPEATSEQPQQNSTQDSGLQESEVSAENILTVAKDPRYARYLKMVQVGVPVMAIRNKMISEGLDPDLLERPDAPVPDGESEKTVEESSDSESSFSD

Compound in the assay: c1cn2cc(-c3ccc4cn[nH]c4c3)nc(Nc3ccc(N4CCOCC4)cc3)c2n1 [entospletinib]
The experiment in a line: log2 fold change, soluble protein after heating vs DMSO (PISA); higher = thermal stabilisation; K562 cells, 10 uM, 30 min; active = over 0.2 and 3.5 SD of the protein, either way, in both replicates (recomputed). The method in brief:
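K562 cells at 2×10^6 cells/mL were treated for 30 min with 10 μM compound, and aliquots were heated for 3 min over 48°C-58°C before pooling. Extraction used PBS with 0.5% NP-40 at 4°C, and soluble protein was the supernatant after 21,000xg for 90 min, measured by TMTpro 16plex LC-MS/MS with channel sums equalised. Thermal stability values, relative to control samples and from duplicates, are log2 fold changes.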
As to UGGT1 (UniProt Q9NYU2), the log2 fold change is -0.018.
The result for VDAC1 (UniProt C9JI87) reads -0.088; that for UFM1 isoform 2 (UniProt P61960), 0.079.
Consider TUBAL3 (UniProt A6NHL2), for which the log2 fold change was -0.351.
For TMEM184C (UniProt Q9NVA4), the log2 fold change was 0.041.
For TNFRSF8 (UniProt P28908) the value was 0.002; for TXNRD1 isoform 7 (UniProt Q16881), 0.04.
The result for TYW1 (UniProt Q9NV66) reads 0.003.
U2AF1 isoform 2 (UniProt Q01081): the log2 fold change is -0.052.
For VPS53 isoform 4 (UniProt Q5VIR6) the value was 0.003; for WASHC2C, A0A096LPC5, 0.085; for TRAPPC2L (UniProt Q9UL33), 0.039.
For TPR (UniProt P12270) the value was 0.067; for TMEM179B (UniProt Q7Z7N9), 0.098; for TNFAIP8 isoform 4 (UniProt O95379), 0.036.
In the case of VRK2 (UniProt Q86Y07), the log2 fold change is -0.078.
For UNC119B (UniProt A6NIH7) the value was -0.055; for WBP4 (UniProt O75554), 0.036; for VPS33A (UniProt Q96AX1), 0.099.
For WDR7 (UniProt Q9Y4E6), the log2 fold change is 0.126.
As for UBE4A isoform 2 (UniProt Q14139), the log2 fold change is -0.043.
With VARS2, A0A0G2JL52, the log2 fold change is -0.03.
The result for WDR47 (UniProt O94967) reads 0.011; that for TOMM20 (UniProt Q15388), 0.069; that for WASHC3 (UniProt Q9Y3C0), 0.007.
In the case of UBE2D1 (UniProt P51668), the log2 fold change was -0.025.
The result for WARS1 (UniProt G3V5U1) reads 0.342.
For TPM2 (UniProt P07951) the value was -0.069.
Regarding TOP2A isoform 4 (UniProt P11388), the log2 fold change was 0.119.
The result for TSEN2 (UniProt Q8NCE0) reads -0.041; that for UCHL5 isoform 3 (UniProt Q9Y5K5), -0.025; that for WDR46, A0A0G2JJL1, 0.023.
The result for TTC33 (UniProt Q6PID6) reads 0.094; that for TRAPPC13 isoform 5 (UniProt A5PLN9), -0.022; that for USP34 (UniProt Q70CQ2), -0.002.
The result for TMEM120A (UniProt Q9BXJ8) reads -0.404 (active); that for TXNIP (UniProt Q9H3M7), -0.146; that for WASHC5 (UniProt Q12768), -0.041.
On to TVP23C (UniProt Q96ET8), for which the log2 fold change was 0.419 (active).
